Results on 1 sequence are retold here after PMC7862700, “An all-to-all approach to the identification of sequence-specific readers for epigenetic DNA modifications on cytosine”.

What all share (experiment): DAPPL (digital affinity profiling via proximity ligation, sequencing); 10 mM Tris-HCl pH 7.5, 50 mM NaCl, 1 mM DTT, 4% glycerol, room temperature, 30 min; GST-TFs on glutathione beads, 16-mer random dsDNA library, 0.1% formaldehyde crosslink after washing; high values mean tight binding
Assay [1] addresses T1, FLI1 (Homo sapiens, UniProt Q01543 1-452).
T1 sequence: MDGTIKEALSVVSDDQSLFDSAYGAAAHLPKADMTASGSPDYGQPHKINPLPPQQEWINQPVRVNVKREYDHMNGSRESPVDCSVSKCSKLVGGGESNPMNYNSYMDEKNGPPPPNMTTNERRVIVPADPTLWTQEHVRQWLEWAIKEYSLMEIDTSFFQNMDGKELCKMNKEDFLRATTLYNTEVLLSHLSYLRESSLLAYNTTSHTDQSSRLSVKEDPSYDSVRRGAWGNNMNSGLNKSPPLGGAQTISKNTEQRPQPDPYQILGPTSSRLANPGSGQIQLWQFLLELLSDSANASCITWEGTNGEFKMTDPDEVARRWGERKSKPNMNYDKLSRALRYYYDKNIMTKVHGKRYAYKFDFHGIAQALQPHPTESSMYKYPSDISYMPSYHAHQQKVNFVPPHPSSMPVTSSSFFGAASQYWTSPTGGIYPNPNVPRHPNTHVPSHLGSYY
Particulars: protein: recombinant; tags: N-terminal GST; dsDNA, one strand shown. Summed up: (§1)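 Beads coated with glutathione captured GST-fused human transcription factors that had been expressed in yeast, and the factors were then given DNA barcodes and pooled with a tag-only sample. The pools were incubated with 200 nmole of a random double-stranded 16-mer DNA library in Tris/NaCl/DTT/glycerol buffer for 30 min at room temperature, washed, crosslinked with 0.1% formaldehyde and proximity-ligated with BsaI/T4 ligase at 37 °C for 1 h. PCR amplification and Illumina NextSeq500 sequencing came last. Binding signal is each hexamer's read frequency for a factor divided by its frequency for the tag-only sample.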

The target in assay [2] is T2, ELK1 (Homo sapiens, UniProt P19419 1-428).
T2 sequence: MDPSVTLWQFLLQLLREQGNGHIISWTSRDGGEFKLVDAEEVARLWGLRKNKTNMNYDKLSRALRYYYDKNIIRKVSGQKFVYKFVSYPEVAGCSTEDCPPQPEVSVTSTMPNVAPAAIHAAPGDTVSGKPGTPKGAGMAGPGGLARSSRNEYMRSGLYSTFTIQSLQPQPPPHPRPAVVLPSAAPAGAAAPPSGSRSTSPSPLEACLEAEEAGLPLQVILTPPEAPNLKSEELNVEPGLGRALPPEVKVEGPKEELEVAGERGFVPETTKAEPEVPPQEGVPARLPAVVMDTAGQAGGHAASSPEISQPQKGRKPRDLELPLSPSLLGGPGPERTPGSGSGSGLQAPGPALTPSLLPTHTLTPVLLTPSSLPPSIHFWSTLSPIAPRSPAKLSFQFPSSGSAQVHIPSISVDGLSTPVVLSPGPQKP
The conditions noted are these: protein: recombinant; tags: N-terminal GST; dsDNA, one strand shown. Summed up: as §1

The target of assay [3] is T3, GABPA (Homo sapiens, UniProt Q06546 1-454).
T3 sequence: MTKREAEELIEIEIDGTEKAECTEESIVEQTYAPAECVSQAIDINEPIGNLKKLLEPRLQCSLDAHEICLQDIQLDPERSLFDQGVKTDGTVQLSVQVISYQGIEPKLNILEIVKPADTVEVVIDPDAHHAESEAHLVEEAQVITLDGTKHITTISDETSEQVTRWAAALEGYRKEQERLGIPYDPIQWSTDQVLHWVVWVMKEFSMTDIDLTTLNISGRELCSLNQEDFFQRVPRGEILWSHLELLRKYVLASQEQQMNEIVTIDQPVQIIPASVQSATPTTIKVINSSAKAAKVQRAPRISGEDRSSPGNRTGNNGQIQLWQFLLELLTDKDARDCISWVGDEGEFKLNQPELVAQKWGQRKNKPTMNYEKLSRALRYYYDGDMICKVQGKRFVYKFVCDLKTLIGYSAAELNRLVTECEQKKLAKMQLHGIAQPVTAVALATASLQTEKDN
Particulars: protein: recombinant; tags: N-terminal GST; dsDNA, one strand shown. Summed up: as §1

The target of assay [4] is T4, ERG (Homo sapiens, UniProt P11308 1-479).
T4 sequence: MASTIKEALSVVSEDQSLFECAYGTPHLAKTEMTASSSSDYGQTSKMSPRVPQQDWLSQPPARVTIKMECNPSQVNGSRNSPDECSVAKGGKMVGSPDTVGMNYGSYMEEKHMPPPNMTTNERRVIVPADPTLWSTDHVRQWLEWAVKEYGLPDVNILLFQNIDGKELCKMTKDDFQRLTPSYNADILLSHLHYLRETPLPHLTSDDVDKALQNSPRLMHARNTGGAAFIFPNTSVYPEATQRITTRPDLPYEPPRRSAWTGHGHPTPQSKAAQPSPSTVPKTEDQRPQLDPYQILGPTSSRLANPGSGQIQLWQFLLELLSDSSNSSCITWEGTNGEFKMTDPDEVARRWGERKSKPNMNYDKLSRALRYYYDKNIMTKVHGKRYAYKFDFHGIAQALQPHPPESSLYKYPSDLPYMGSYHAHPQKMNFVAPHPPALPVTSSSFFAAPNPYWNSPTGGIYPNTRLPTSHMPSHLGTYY
Particulars: protein: recombinant; tags: N-terminal GST; dsDNA, one strand shown. Summed up: as §1

Assay [5] addresses ELF1 (Homo sapiens, UniProt P32519 1-619). The conditions noted are these: protein: recombinant; tags: N-terminal GST; dsDNA, one strand shown. Summed up: as §1
The target in assay [6] is T5, EHF (Homo sapiens, UniProt Q9NZC4 1-300).
T5 sequence: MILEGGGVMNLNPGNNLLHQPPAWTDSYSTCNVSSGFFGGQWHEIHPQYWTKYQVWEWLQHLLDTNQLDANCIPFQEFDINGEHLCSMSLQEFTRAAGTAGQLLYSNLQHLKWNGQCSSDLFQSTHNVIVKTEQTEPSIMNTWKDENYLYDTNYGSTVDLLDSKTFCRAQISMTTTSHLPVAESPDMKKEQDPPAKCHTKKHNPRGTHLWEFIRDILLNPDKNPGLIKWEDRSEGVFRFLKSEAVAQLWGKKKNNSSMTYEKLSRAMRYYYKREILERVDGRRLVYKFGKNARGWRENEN
Particulars: protein: recombinant; tags: N-terminal GST; dsDNA, one strand shown. The essentials: as §1

Assay [7] deals with SPI1 (Homo sapiens, UniProt P17947 1-270). Particulars: protein: recombinant; tags: N-terminal GST; dsDNA, one strand shown. Summed up: as §1
In assay [8] the target is SPIB (Homo sapiens, UniProt Q01892 1-262). Particulars: protein: recombinant; tags: N-terminal GST; dsDNA, one strand shown. Summed up: as §1
Sequence of SPIB (Q01892 whole entry): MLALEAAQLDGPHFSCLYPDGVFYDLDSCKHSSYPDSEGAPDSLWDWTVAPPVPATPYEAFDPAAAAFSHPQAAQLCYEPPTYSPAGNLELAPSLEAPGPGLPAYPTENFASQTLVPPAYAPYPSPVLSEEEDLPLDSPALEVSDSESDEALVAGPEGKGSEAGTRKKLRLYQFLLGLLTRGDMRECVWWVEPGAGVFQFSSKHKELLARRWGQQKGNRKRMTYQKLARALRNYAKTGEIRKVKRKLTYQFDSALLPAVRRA
The target of assay [9] is T6, ELK3 (Homo sapiens, UniProt P41970 1-407).
T6 sequence: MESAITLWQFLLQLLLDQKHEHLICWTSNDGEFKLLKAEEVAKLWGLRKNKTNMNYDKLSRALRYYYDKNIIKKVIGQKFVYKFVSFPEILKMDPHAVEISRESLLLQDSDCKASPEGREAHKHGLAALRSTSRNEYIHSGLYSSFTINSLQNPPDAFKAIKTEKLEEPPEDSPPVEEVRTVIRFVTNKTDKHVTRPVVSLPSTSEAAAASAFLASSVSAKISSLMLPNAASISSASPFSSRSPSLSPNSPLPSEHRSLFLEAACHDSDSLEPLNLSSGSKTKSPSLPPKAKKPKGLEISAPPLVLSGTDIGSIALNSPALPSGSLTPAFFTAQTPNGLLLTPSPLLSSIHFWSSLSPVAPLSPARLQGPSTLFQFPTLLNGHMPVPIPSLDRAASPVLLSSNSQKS
Particulars: protein: recombinant; tags: N-terminal GST; dsDNA, one strand shown. Summed up:
as §1

The target of assay [10] is T7, FEV (Homo sapiens, UniProt Q99581 1-238).
T7 sequence: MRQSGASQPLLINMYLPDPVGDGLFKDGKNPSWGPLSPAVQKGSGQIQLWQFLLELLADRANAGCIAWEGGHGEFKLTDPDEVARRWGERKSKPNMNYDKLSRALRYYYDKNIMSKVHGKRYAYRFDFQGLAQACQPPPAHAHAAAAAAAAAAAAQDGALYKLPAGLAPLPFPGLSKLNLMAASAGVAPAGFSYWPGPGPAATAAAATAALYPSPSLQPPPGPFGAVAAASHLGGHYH
Particulars: protein: recombinant; tags: N-terminal GST; dsDNA, one strand shown. Summed up:
as §1

In assay [11] the target is ETV5 (Homo sapiens, UniProt P41161 1-510). Particulars: protein: recombinant; tags: N-terminal GST; dsDNA, one strand shown. The essentials:
as §1

The target of assay [12] is HSF1 (Homo sapiens, UniProt Q00613 1-529). The conditions noted are these: protein: recombinant; tags: N-terminal GST; chain copies: 3; dsDNA, one strand shown. The essentials: as §1
Sequence of HSF1 (Q00613 whole entry): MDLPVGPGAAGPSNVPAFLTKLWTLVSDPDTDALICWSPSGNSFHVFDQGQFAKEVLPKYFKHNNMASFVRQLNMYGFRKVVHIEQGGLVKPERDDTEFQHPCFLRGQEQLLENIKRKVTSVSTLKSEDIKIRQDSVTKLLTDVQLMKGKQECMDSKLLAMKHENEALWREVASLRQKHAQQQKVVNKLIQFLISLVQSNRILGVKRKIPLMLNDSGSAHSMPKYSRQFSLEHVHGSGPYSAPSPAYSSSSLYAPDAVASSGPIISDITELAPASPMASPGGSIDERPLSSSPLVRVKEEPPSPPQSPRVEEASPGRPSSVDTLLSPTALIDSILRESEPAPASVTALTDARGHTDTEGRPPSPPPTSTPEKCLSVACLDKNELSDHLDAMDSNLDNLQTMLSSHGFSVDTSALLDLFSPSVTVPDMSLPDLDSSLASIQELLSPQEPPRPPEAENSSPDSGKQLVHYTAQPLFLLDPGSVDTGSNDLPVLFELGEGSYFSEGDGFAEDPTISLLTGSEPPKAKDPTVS
Assay [13] has as its target T8, SPIC (Homo sapiens, UniProt Q8N5J4 1-248).
T8 sequence: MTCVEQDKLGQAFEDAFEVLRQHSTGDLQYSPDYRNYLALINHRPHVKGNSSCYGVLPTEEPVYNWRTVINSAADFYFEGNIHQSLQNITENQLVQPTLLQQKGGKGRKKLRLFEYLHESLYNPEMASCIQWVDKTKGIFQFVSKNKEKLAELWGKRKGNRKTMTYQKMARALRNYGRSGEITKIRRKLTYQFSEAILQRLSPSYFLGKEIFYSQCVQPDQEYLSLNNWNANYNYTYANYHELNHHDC
The conditions noted are these: protein: recombinant; tags: N-terminal GST; dsDNA, one strand shown. Summed up:
as §1

Assay [14] addresses ELF4 (Homo sapiens, UniProt Q99607 1-663). The conditions noted are these: protein: recombinant; tags: N-terminal GST; dsDNA, one strand shown. Summed up:
as §1

The target in assay [15] is T9, ETV2 (Homo sapiens, UniProt O00321 1-342).
T9 sequence: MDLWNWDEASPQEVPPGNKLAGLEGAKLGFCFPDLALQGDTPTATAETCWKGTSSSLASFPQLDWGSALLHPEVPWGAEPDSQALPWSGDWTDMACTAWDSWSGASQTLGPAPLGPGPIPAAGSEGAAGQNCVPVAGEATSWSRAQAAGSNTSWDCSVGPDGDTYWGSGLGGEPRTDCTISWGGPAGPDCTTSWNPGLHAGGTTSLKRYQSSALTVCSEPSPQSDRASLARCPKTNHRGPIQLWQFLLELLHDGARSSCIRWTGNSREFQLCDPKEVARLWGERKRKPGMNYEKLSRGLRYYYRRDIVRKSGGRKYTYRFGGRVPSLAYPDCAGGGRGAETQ
Particulars: protein: recombinant; tags: N-terminal GST; dsDNA, one strand shown. Summed up:
as §1

Assay [16] deals with T10, ELF3 (Homo sapiens, UniProt P78545 1-371).
T10 sequence: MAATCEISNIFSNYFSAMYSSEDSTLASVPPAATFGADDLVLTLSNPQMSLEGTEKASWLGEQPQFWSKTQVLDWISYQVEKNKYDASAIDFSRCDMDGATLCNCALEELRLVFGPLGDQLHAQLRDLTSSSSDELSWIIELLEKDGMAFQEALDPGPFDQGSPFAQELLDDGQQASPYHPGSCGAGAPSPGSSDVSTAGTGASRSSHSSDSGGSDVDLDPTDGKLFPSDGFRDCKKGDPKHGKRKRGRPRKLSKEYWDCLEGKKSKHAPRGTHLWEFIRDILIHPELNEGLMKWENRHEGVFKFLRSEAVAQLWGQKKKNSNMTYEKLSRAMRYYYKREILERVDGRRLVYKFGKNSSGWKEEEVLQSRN
The conditions noted are these: protein: recombinant; tags: N-terminal GST; dsDNA, one strand shown. The essentials:
as §1

The target in assay [17] is CRX (Homo sapiens, UniProt O43186 1-299). The conditions noted are these: protein: recombinant; tags: N-terminal GST; dsDNA, one strand shown. The essentials:
as §1

Sequence of ELF1 (P32519 whole entry): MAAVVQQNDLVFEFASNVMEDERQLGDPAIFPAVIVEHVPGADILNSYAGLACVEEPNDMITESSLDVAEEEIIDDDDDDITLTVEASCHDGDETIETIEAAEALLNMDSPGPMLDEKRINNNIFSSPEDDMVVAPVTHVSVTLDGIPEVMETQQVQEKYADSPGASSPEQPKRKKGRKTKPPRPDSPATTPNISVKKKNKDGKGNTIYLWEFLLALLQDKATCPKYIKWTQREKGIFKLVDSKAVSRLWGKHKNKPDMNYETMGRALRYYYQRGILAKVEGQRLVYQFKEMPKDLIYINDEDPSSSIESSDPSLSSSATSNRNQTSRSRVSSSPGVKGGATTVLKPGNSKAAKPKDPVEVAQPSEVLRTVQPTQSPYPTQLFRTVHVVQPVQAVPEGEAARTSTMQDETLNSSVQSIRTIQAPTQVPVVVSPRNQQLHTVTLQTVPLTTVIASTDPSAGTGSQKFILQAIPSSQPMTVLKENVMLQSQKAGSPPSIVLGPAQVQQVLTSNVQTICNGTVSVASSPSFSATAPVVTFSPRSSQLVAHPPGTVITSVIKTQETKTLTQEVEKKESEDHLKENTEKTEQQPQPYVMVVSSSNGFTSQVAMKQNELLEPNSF
Sequence of ELF4 (Q99607 whole entry): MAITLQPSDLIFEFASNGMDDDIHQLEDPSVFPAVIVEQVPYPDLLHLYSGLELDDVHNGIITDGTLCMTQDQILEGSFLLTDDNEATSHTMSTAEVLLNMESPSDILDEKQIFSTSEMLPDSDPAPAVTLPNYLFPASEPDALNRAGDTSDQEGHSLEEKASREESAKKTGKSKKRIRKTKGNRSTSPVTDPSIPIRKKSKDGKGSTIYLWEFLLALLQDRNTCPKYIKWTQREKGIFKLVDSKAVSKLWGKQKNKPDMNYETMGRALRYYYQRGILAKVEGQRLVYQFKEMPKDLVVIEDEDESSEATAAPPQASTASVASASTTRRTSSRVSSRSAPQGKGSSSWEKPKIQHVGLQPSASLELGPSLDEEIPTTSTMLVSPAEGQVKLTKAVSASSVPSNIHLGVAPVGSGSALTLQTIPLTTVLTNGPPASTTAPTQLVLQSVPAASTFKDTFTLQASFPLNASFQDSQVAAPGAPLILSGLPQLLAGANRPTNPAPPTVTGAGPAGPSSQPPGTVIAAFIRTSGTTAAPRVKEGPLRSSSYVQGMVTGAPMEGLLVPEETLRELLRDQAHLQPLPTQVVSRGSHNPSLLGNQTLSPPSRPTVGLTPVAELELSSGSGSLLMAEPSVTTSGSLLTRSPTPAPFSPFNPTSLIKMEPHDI
Sequence of ETV5 (P41161 whole entry): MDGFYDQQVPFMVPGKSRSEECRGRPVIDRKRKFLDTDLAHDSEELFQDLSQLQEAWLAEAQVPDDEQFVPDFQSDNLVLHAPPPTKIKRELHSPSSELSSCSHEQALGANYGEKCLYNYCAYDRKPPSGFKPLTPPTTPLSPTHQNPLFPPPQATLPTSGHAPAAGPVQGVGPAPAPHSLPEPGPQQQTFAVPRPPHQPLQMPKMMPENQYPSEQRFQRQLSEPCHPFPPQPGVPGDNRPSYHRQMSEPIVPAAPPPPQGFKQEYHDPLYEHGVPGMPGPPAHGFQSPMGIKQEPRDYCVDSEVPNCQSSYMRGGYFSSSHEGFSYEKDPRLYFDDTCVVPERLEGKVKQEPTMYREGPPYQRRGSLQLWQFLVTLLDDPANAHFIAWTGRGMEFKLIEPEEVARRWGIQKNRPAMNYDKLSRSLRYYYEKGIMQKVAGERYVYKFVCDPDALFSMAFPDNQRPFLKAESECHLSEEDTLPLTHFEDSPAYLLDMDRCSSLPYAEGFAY
Sequence of CRX (O43186 whole entry): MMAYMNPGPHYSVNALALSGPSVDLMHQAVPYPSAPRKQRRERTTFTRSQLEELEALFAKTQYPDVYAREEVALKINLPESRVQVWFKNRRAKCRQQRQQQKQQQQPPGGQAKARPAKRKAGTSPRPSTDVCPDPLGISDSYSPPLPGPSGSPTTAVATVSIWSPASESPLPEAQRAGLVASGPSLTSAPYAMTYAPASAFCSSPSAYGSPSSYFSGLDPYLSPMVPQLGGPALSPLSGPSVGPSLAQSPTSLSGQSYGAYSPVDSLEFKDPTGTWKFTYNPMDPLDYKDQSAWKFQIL

Take CTTACG: the binding signal was 1.16 fold enrichment (6-mer frequency, TF over GST control) in [1]; 1.15 fold enrichment (6-mer frequency, TF over GST control) in [2]; 1.11 fold enrichment (6-mer frequency, TF over GST control) in assay [3]; 1.02 fold enrichment (6-mer frequency, TF over GST control) in assay [4]; 1.1 fold enrichment (6-mer frequency, TF over GST control) in assay [5]; 1.07 fold enrichment (6-mer frequency, TF over GST control) in [6]. The binding signal in [7] is 1.09 fold enrichment (6-mer frequency, TF over GST control); in assay [8], 1.06 fold enrichment (6-mer frequency, TF over GST control); in assay [9], 1.07 fold enrichment (6-mer frequency, TF over GST control); in [10], 1.06 fold enrichment (6-mer frequency, TF over GST control); in assay [11], 1.12 fold enrichment (6-mer frequency, TF over GST control); in assay [12] it was 1.14 fold enrichment (6-mer frequency, TF over GST control). Moreover, the binding signal in assay [13] is 1.02 fold enrichment (6-mer frequency, TF over GST control); in [14], 1.14 fold enrichment (6-mer frequency, TF over GST control); in [15], 1.1 fold enrichment (6-mer frequency, TF over GST control); in assay [16], 1.11 fold enrichment (6-mer frequency, TF over GST control); in [17] it was 1.5 fold enrichment (6-mer frequency, TF over GST control).
